Inconclusive results are not listed. Activity calls are given as the source filed them. Calls come from the whole dose curve; as a rule, active = well fitted cell-killing curve with a large enough effect; inconclusive = small, poorly fitted or top-dose-only effect, or effect the other way; inactive = no such curve, though single readings can be large or run the other way. Where a SMILES comes first, the peptide text is derived from it. Bridges are numbered along the chain shown (N, C = ends). [ ]: non-standard residue; d: D form. The star is where a group is joined. X2 = CC[C@H](C)CCCCC(=O)*; Dab = NCC[C@H](N)C(=O)O
Test: qHTS assay to identify small molecule inhibitors of chordoma cells - UCH-1 (AID 1259355); note: nearly all actives have a fitted effect of over 55% in size
Settings: UCH-1 chordoma viability, CellTiter-Glo, 48 h, combination, with auranofin plus four topoisomerase inhibitors; series mostly up to 46.1 µM; activity, negative = inhibition: at the top concentration
How it was run: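 800 cells/well, overnight attach; compounds pinned at 15 concs, then auranofin/camptothecin/doxorubicin/rubitecan/topotecan combo added; 48hr 37 C, 5% CO2; CellTiter-Glo, 30min RT, luminescence.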
% is set by controls: 0 for no effect and ±100 for the full control effect; potency is the fitted concentration of half-maximal effect.

| Compound | activity, negative = inhibition | Potency |
| --- | --- | --- |
| CC[C@H](C)CCCCC(=O)N[C@@H](CCN)C(=O)N[C@H](C(=O)N[C@@H](CCN)C(=O)N[C@H]1CCNC(=O)[C@@H]([C@H](C)O)NC(=O)[C@H](CCN)NC(=O)[C@H](CCN)NC(=O)[C@H](CC(C)C)NC(=O)[C@@H](CC(C)C)NC(=O)[C@H](CCN)NC1=O)[C@@H](C)O (X2-[Dab]T[Dab][Dab][Dab][dL]L[Dab][Dab][dT]; lactam 4-C) | -2.58% [at 20.6 µM] (inactive) |  |
| CC(C)NCC(O)COc1ccccc1-n1cccc1 (stereo not drawn) | 1.56% (inactive) |  |
| OC1OC[C@@H](O)[C@H](O)[C@@H]1O (stereo partly drawn) | -23.1% (inactive) |  |
| CC[C@@H](C)[C@H](N)C(=O)O | -1.61% (inactive) |  |
| O=C(NNCNNC(=O)c1ccncc1)c1ccncc1 | -0.934% (inactive) |  |
| C=C1CC[C@H](O)CC1=C/C=C1\CCC[C@]2(C)[C@@H]([C@H](C)CCCC(C)(C)O)CC[C@@H]12 | -21.1% (inactive) |  |
| C[C@H](N)C(=O)N[C@@H](C)P(=O)(O)O | -3.15% (inactive) |  |
| Nc1nc2c(c(=O)[nH]1)N(C=O)C(CNc1ccc(C(=O)N[C@@H](CCC(=O)O)C(=O)O)cc1)CN2 (stereo partly drawn) | 2.41% [at 20.6 µM] (inactive) |  |
| C[N+]1(C)[C@@H]2CC(OC(=O)C(O)(c3cccs3)c3cccs3)C[C@H]1[C@@H]1O[C@@H]12 (stereo partly drawn) | -19.8% (inactive) |  |
| NC(=O)OCC(O)COc1ccc(Cl)cc1 (stereo not drawn) | -19.1% [at 20.6 µM] (inactive) |  |
| CCOC(=O)Oc1c(OC)cc(C(=O)O[C@@H]2C[C@@H]3CN4CCc5c([nH]c6cc(OC)ccc56)[C@H]4C[C@@H]3[C@H](C(=O)OC)[C@H]2OC)cc1OC | -4.59% [at 20.6 µM] (inactive) |  |
| O=C(OC[C@H]1O[C@](O)(COC(=O)c2cccnc2)[C@@H](OC(=O)c2cccnc2)[C@@H]1OC(=O)c1cccnc1)c1cccnc1 | -6.82% (inactive) |  |
| O=P(O)(O)OC[C@H]1O[C@](O)(COP(=O)(O)O)[C@@H](O)[C@@H]1O | -11.6% (inactive) |  |
| CC(=O)[O][Al][O]C(C)=O | -24.7% (inactive) |  |
| CC(C)=CCC/C(C)=C/CC/C(C)=C/CC/C(C)=C/CC1=C(C)C(=O)c2ccccc2C1=O | -24.6% (inactive) |  |
| O=C(CO)[C@@H](O)[C@H](O)[C@@H](O)C(=O)O | -25.5% (inactive) |  |
| CCCCCCCCCCCCCCCC(=O)OC[C@@H](O)[C@H]1OC[C@H](O)[C@H]1O | 1.67% (inactive) |  |
| CN(C)CCOc1ccc(/C(=C(/CCCl)c2ccccc2)c2ccccc2)cc1 | -27.5% (inactive) |  |
| Cc1cc(-c2ccc(N=Nc3c(S(=O)(=O)O)cc4cc(S(=O)(=O)O)cc(N)c4c3O)c(C)c2)ccc1N=Nc1c(S(=O)(=O)O)cc2cc(S(=O)(=O)O)cc(N)c2c1O |  | 11.2 µM (active) |

| Compound | activity, negative = inhibition | Potency |
| --- | --- | --- |
| OCCN1CCN(CC/C=C2/c3ccccc3Sc3ccc(Cl)cc32)CC1 | -11.7% [at 20.6 µM] (inactive) |  |
| CCOC(=O)Cc1ccc(-c2ccccc2)cc1 | -15.7% (inactive) |  |
| CCC(=O)c1ccc2c(c1)N(CCCN1CCN(CCO)CC1)c1ccccc1S2 | -37.2% (inactive) |  |
| O=C(O)Cc1nn(Cc2ccc(Br)cc2F)c(=O)c2ccccc12 | -12.7% (inactive) |  |
| CNC(C)CCC=C(C)C (stereo not drawn) | 0.377% (inactive) |  |
| O=C[C@H](O)[C@@H](O)[C@@H](O)[C@H](O)CO | -12.6% (inactive) |  |
| CC(C)c1ncc([N+](=O)[O-])n1C | -2.88% (inactive) |  |
| CC[C@H]1OC(=O)C[C@@H](O)[C@H](C)[C@@H](O[C@@H]2O[C@H](C)[C@@H](O[C@H]3C[C@@](C)(O)[C@@H](O)[C@H](C)O3)[C@H](N(C)C)[C@H]2O)[C@@H](CC=O)C[C@@H](C)C(=O)/C=C/C(C)=C/[C@@H]1CO[C@@H]1O[C@H](C)[C@@H](O)[C@@H](OC)[C@H]1OC | -18% (inactive) |  |
| CCN(CC)CCCC(C)Nc1cc(/C=C/c2ccccc2Cl)nc2cc(Cl)ccc12 (stereo not drawn) | 2.35% (inactive) |  |
| C[C@H](NCCc1ccc(O)cc1)[C@H](O)c1ccc(O)cc1 | -7.59% (inactive) |  |
| H-RKDVY-OH | 6.24% (inactive) |  |
| CC(=O)Nc1ccc(NC(=S)NC(=O)c2ccc(C(C)(C)C)cc2)cc1 | -13.9% (inactive) |  |
| CCN(CC)CCOC[C@H]1O[C@@H](O)[C@H](OCCN(CC)CC)[C@@H](O)[C@@H]1O | 2.14% (inactive) |  |
| CC(C)(C)NCC(O)CSc1nc(-c2ccc(C(N)=O)s2)cs1 (stereo not drawn) | -5.52% (inactive) |  |
| CNCC(O)c1ccc(OC(=O)C(C)(C)C)c(OC(=O)C(C)(C)C)c1 (stereo not drawn) | -5.44% [at 20.6 µM] (inactive) |  |
| Cc1ccccn1 | -9.8% (inactive) |  |
| O=C(O)[C@H]1CN(C/C=C/P(=O)(O)O)CCN1 | -8.32% (inactive) |  |
| COc1ccc([C@@H]2CC(=O)c3c(O)cc(O[C@@H]4O[C@H](CO[C@@H]5O[C@@H](C)[C@H](O)[C@@H](O)[C@H]5O)[C@@H](O)[C@H](O)[C@H]4O)cc3O2)cc1O | 4.95% [at 20.6 µM] (inactive) |  |
| CN[C@@H]1[C@@H](O[C@H]2O[C@H](CO)[C@@H](N)[C@H](O)[C@H]2O)O[C@H]2C[C@@H](N)[C@@H](O[C@H]3[C@H](O)[C@@H](O)[C@H](N)C[C@@H]3N)O[C@@H]2[C@@H]1O | -7.03% [at 20.6 µM] (inactive) |  |

— PubChem BioAssay (NCATS)
